Consider 40 compounds from ChEMBL document CHEMBL3988442, “University of Dundee, Small-Polar-MMV Screening Library” (2021).

In this assay the target is AMP-activated protein kinase, AMPK (Homo sapiens) (UniProt P54646+O43741+P54619+Q9UGJ0+Q9Y478+Q13131+Q9UGI9). As to the kind of experiment: AMP-dependent Kinase enzyme assay. An in vitro enzyme assay that detects ADP turnover that is directly proportional to AMPK activity. This uses naive AMPK that is activated during the assay with MK-8722. In kind it is functional. More on the design: scale not given: direction of the effect not stated beside the values. The following applies: 30 µM.
As for `COC(=O)C1CCN(C(=O)Cn2ccc(-c3ccsc3)n2)CC1`, the Percent Effect was -3.29%.
The result for `COc1ncccc1N(C)C(=O)Cn1cc(-c2ccccc2)nn1` reads -1.29%; that for `COc1c(F)cc(NC(=O)N2CCC(CSC)C2)cc1F` (stereo not given), 2.71%; that for `N#CC1COCCN1C(=O)c1cccc2cc[nH]c12` (stereo not given), 5.13%.
Consider `CC(NC(=O)N1CCCN(C)CC1)c1ccc(S(N)(=O)=O)cc1` (stereo not given), for which the Percent Effect was determined as 5.68%.
In the case of `COc1c(CNCC(=O)N2CCN(C)CC2)c(C(C)C)nn1C`, the Percent Effect is -12.4%.
The result for `Cc1cc(C[S+]([O-])Cc2ccccc2F)no1` (stereo not given) reads 13.9%; that for `NC(=O)NC1CCN(Cc2ccc3c(c2)CCC3)CC1`, 2.24%.
The result for `O=C(c1coc(-c2ccccc2)n1)N1CCCC1` reads 5.08%; that for `CCC(C)NC(=O)c1sccc1-n1cnnn1` (stereo not given), 9.35%.
As to `CCC(=O)N1CCOC(c2cc(Nc3nncs3)cc(C)n2)C1` (stereo not given), the Percent Effect worked out at 23%.
In the case of `Cc1ccc(CNC(CCO)C2CCCCC2)nc1` (stereo not given), the Percent Effect is 2.17%.
The result for `NC(=O)NC1(C(=O)N2CCc3c(Cl)cccc3C2)CCCCC1` reads -3.74%; that for `Cc1ccc(S(=O)(=O)Cc2nsc(N(C)C)n2)c(C)c1`, -0.477%; that for `CCc1nnc(NC(=O)c2c3c(nn2C2CCS(=O)(=O)C2)CCC3)s1` (stereo not given), -8.02%.
The result for `O=C1CN(c2ccc(C(=O)N3CCc4ccccc43)cn2)CCN1` reads 5.07%; that for `COc1cccc(S(=O)(=O)N2CCCCC2CCN2CCOCC2)c1` (stereo not given), 39.4%; that for `CCSCc1cccc(NCc2cccnc2)c1`, 5.73%.
On to `Cc1ccnc(NC(=O)c2ccc(Br)o2)c1`, for which the Percent Effect came out at 5.24%.
For the compound `Cc1ccc(C(=O)N(C)CC(=O)N2CCCC2)c(C)c1`, the Percent Effect was -2.76%.
In the case of `CN(CC(=O)NCC(=O)Nc1ccc(F)cc1)Cc1cccs1`, the Percent Effect was -1.85%.
The result for `CCOc1ccccc1-n1c(C2CC2)n[nH]c1=O` reads 2.2%; that for `COC(=O)CC1CSCCN1C(=O)CCc1c(C)nn(C)c1C` (stereo not given), 5.71%.
`Cc1c(CN2CCCCC2)c(O)n(CCO)c(=O)c1C#N`: the Percent Effect was -415%.
The result for `Cc1cnc(CCNC(=O)NCCc2ccc(O)cc2)s1` reads 38.4%; that for `COCC1(Nc2nc(C)nc3c2cnn3C)CCCC1`, -2.92%.
The result for `O=C(CCCN1CCCCC1)NC(C(=O)O)c1cccc(F)c1` (stereo not given) reads 14.7%; that for `O=C(NCC(F)(F)F)c1ccc(-n2cncn2)nn1`, -2.06%; that for `CC(=O)N1CCCN(C(=O)NC(C)Cn2ccnc2)CC1` (stereo not given), -5.96%.
For `CN(Cc1cn(C2CCNCC2)nn1)CC1CCCO1` (stereo not given), the Percent Effect turned out to be 3.31%.
The result for `CCC(NCCn1cccn1)C(=O)Nc1cc(C)on1` (stereo not given) reads 2.9%; that for `CN1CCCN(C[C@@H]2CN(c3nc(C(N)=O)cs3)C[C@@H]2CO)CC1`, -0.955%.
The result for `CSc1ccc(OCCN2CCNC(=O)CC2)cc1` reads 9.33%.
In the case of `Fc1ccc(C2(CNCC(F)F)CCOC2)cc1` (stereo not given), the Percent Effect amounted to 3.05%.
The result for `O=C(NCC(F)(F)F)c1ccc(-n2cccn2)nn1` reads 0.877%; that for `CC(C(=O)NCc1ccc(F)cc1)N(C)CCN1CCOCC1` (stereo not given), 2.87%.
The result for `COc1ccc(NC(=O)N2CCC(CSC)C2)cc1C` (stereo not given) reads -6.6%; that for `CCNC(=O)CN(CC)C(=O)c1csc(Cc2ccccc2F)n1`, 4.98%.
The result for `CN(Cc1ccc(OCC(=O)N2CCOCC2)cc1)S(C)(=O)=O` reads -30.8%; that for `CN(C)S(=O)(=O)NCC1CCN(Cc2ccccc2F)CC1`, -2.6%.
